Bioassay records (PubChem BioAssay)
Most compounds without a hit are left out; they make up all but 21% or so of the library.
MRP-1 activ: MRP-1 activation | H69AR cells + doxorubicin, viability rescue, CellTiter-Glo | viability increase, % at 10 µM | 140,000 tested, 0.61% active | AID 799;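 active = viability gain under doxorubicin at or above a set limit, the compound median plus 3 SD, cut at about 4.7% in these data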;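 also: MRP-1 overexpressing cells given doxorubicin 25 µM after compound pretreatment; 18-22 h compound pretreatment then 72 h with doxorubicin before readout; 0% = doxorubicin-only wells and 100% = vehicle-treated cells without doxorubicin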
CYP2C9 act: CYP2C9 (human) activation; P11712; recombinant CYP2C9, luciferin-H conversion, luminescence; hits give high values; factor 1 = untreated enzyme, 0 = blocked; activation factor at 5 µM; 96,000 tested, 1.4% active; AID 1024;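 active = activation factor of 2 or more for CYP2C9 at a 5 µM dose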;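 also: 0 = sulfaphenazole-blocked wells and 1 = vehicle-only wells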
CYP2C19 inh: inhibitors of human CYP2C19. P33261. CYP2C19 Supersomes, luciferin-H EGE luminescence, 30 min. inhibition, % at 5 µM. 96,000 tested, 21% active. AID 778;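 active = CYP2C19 inhibition above a set limit at 5 µM in the primary screen, cut at about 50% in these data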;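 also: plate controls were negative control wells for no effect and 2.5 mM tranylcypromine positive control for full effect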
Target sequence (P33261 whole entry, looked up): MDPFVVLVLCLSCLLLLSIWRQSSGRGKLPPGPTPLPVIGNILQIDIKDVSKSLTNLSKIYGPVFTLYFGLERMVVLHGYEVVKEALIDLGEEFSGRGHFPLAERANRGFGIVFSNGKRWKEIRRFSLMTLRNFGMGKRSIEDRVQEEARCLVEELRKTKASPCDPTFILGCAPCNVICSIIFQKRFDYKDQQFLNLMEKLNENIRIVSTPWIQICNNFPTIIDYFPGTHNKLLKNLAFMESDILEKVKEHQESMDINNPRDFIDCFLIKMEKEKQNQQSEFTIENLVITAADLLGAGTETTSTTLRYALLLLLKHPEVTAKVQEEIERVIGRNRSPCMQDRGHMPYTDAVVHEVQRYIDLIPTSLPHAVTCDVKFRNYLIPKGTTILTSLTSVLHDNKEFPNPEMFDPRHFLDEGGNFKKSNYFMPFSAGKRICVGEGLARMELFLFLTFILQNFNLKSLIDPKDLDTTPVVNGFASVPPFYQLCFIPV
CYP2C9 inhib: inhibitors of human CYP2C9. P11712. inhibition, % at 5 µM. CYP2C9 Supersomes, luciferin-H conversion, luminescence. 96,000 tested, 20% active;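 active = blocking of liver enzyme CYP2C9 beyond about 50% at 5 µM, limit read from the data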
MRP reversal: MRP-mediated drug resistance reversal | H69AR cells + 2 uM doxorubicin, CellTiter-Glo, 72 h | differential viability (reversal), % at 10 µM | 85,000 tested, 0.04% active | AID 602;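 active = viability drop by adding the cancer drug above about 55%, with treated viability meeting a 40% cutoff, limit read from the data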;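 also: viability without doxorubicin minus viability with 2 µM doxorubicin for each compound; larger differential means the compound sensitizes cells more to doxorubicin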
CYP2C19 activ: activators of human cytochrome P450 2C19. P33261. recombinant CYP2C19, luciferin-H EGE luminescence; hits give high values; 0 = fully inhibited enzyme, 1 = untreated enzyme. activation factor at 5 µM. 96,000 tested, under 10 active;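 active = activation factor of at least 2 at 5 µM in the primary screen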;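 also: 0 = wells with 2.5 mM tranylcypromine and 1 = vehicle-only wells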
Active calls of the source: *; x = no result given.

SMILES | MRP-1 activ | CYP2C9 act | CYP2C19 inh | CYP2C9 inhib | MRP reversal | CYP2C19 activ
Clc1ccc(-c2noc(CSc3nnc(Cc4cccs4)n3-c3ccccc3)n2)cc1 | 0 | 0.6 | 50 | 44 | -9 | 0.5
Cc1cccc(NC(=O)CCn2nc(C)cc2C)c1 | -1 | 2.6* | 71* | -160 | -2 | 0.3
Cc1nn(Cc2cccc(C(=O)Nc3ccn(Cc4c(F)c(F)cc(F)c4F)n3)c2)c(C)c1[N+](=O)[O-] | 1 | 0.1 | 86* | 93* | x | 0.1
CCOc1ccccc1-n1c(SCC(N)=O)nc2ccccc2c1=O | 0 | 0.6 | 59* | 43 | 11 | 0.4
Cc1ccc(C)c(NC(=O)CCCCCCCCCCC2COCCO2)c1 (configuration not stated) | 0 | x | x | x | x | x
CCOc1cccc2cc(-c3cn4cc(C)ccc4n3)c(=O)oc12 | -5 | 1.5 | 4 | -54 | x | 1
COc1nc(N(C#N)CC(N)=O)nc(N2CCCC2)n1 | 0 | 1 | -4 | -2 | 3 | 1
Cc1cc(C#N)c(C)n1-c1cc(S(=O)(=O)N2CCOCC2)ccc1N1CCCC1 | -3 | 0.3 | 33 | 73* | -21 | 0.7
Cc1ccccc1N1CCN(Cc2c[nH]c3ccccc23)CC1 | -3 | 0.8 | 56* | 20 | -2 | 0.4
COc1ccc(NC(=O)c2c(NC(=O)CNCc3ccco3)sc3c2CCC3)c(OC)c1 | -1 | 0 | 77* | 97* | -23 | 0.2
CC1CCN(Cc2nnnn2-c2cccc([N+](=O)[O-])c2)CC1 | -1 | x | x | x | x | x
O=C1CC(c2ccccc2)n2nc(NC(=O)C3CCCO3)nc2N1 (configuration not stated) | 0 | 0.2 | 91* | 79* | -10 | 0.1
CCn1cc(C2C3=C(CC(C)(C)CC3=O)N(c3ccccc3)C3=C2C(=O)CC(C)(C)C3)c(C)n1 | -3 | x | x | x | x | x
CCNc1nc(NCC)nc(OCCNS(=O)(=O)c2cc(C)ccc2C)n1 | 0 | 1.3 | 89* | -34 | 4 | 0.1
COc1ccccc1C(=O)N1CCc2ccccc21 | -2 | 1.1 | 19 | -11 | -1 | 0.8
CN(C(=O)COC(=O)CNC(=O)C12CC3CC(CC(C3)C1)C2)C1CCS(=O)(=O)C1 (configuration not stated) | -1 | x | x | x | x | x
CCOC(=O)c1cccc(NC(=O)C2CCN(S(=O)(=O)c3cnc[nH]3)CC2)c1 | -3 | 0 | 99* | 100* | -8 | 0
COC(C)(C)[C@H](O)COc1c2ccoc2cc2oc(=O)ccc12 | -2 | x | x | x | x | x
CN(CC(=O)Nc1ccc(C#N)cc1)Cc1ccc(Cl)cc1Cl | -3 | 0.1 | 94* | 90* | x | 0.1
O=C(COc1ccc(Cl)cc1Cl)OCC(=O)N1CCCc2ccccc21 | -3 | x | x | x | x | x
COc1ccccc1NC(=O)CN1C(=O)C2(OCCCO2)c2ccccc21 | -1 | 0.3 | 80* | 70* | 10 | 0.2
CSc1nc(C)cc(OCC#N)n1 | -1 | 1.2 | 12 | -23 | -11 | 0.9
CC1CCCN(C(=O)CSCC(=O)N=c2sc3ccccc3n2C)C1 (configuration not stated) | 0 | 0.8 | 99* | 21 | 20 | 0
COc1ccc2c(c1)c1nnc(SCC(=O)N3C(C)CCCC3C)nc1n2C (configuration not stated) | -2 | 0.3 | 49 | 66* | 1 | 0.5
CSc1nsc(SC)c1C(=O)N1CCN(S(=O)(=O)c2ccc(C)cc2)C1C (configuration not stated) | -4 | 0.3 | 42 | 74* | 7 | 0.6
COc1cccc(C2=NOC(C(=O)Nc3ccc(OC)c(OC)c3)C2)c1 (configuration not stated) | -1 | 1.1 | 13 | -12 | 18 | 0.9
CCC(=O)N1N=C(c2cccc(NS(C)(=O)=O)c2)CC1c1cccs1 (configuration not stated) | -3 | x | x | x | x | x
